Structures are written as SMILES. The list shows a part of the results. The source made the active and inactive calls. Calls follow the shape of the full dose curve.

Aldehyde dehydrogenase 1A1 (Homo sapiens), sequence (P00352 whole entry, looked up): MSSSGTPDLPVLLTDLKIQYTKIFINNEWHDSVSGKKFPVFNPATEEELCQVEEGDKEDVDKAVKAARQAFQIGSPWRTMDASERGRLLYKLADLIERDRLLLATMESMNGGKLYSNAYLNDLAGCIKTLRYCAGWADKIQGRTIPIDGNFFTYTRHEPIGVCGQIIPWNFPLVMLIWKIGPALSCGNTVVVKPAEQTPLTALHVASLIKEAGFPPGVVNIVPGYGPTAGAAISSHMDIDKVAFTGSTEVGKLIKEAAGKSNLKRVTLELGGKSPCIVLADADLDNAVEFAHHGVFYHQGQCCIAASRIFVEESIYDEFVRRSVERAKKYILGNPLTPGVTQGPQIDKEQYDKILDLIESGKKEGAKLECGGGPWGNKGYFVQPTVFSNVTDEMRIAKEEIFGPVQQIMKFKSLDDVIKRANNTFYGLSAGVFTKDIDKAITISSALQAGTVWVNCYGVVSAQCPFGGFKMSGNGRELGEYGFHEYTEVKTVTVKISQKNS

The target of this test is Aldehyde dehydrogenase 1A1 (Homo sapiens) (UniProt P00352). Put plainly: Inhibitors of Aldehyde Dehydrogenase 1 (ALDH1A1): Followup Confirmation and Counterscreen. To be noted: purified ALDH1A1, NADH fluorescence, propionaldehyde/NAD+. From the text:
Aldehyde dehydrogenase 1 (ALDH1A1) catalyzes the NAD+ dependent oxidation of a variety of endogenous and exogenous aldehydes to the corresponding carboxylic acids. The enzyme is the critical step in the metabolic activation of retinoic acid, which plays essential roles as nuclear receptor ligand. […] See [1] through for more information on ALDH1A1. Inhibition of ALDH1A1 activity was screened by utilizing propionaldehyde as an electron donor and NAD+ as an electron acceptor/cofactor. An increase in the fluorescence intensity due to conversion of NAD+ to NADH was used to measure the enzyme activity. See [5] for screening methodology used. References: [1] Manzer R, Qamar L, Estey T, Pappa A, Petersen DR, Vasiliou V. Molecular cloning and baculovirus expression of the rabbit corneal aldehyde dehydrogenase (ALDH1A1) cDNA. DNA Cell Biol. 2003 May;22(5):329-38. Collard F, Vertommen D, Fortpied J, Duester G, Van Schaftingen E. Identification of 3-deoxyglucosone dehydrogenase as aldehyde dehydrogenase 1A1 (retinaldehyde dehydrogenase 1). Biochimie. 2007 Mar;89(3):369-73. Ziouzenkova O, Orasanu G, Sharlach M, Akiyama TE, Berger JP, Viereck J, Hamilton JA, Tang G, Dolnikowski GG, Vogel S, Duester G, Plutzky J. Retinaldehyde represses adipogenesis and diet-induced obesity. Nat Med. 2007 Jun;13(6):695-702. Molotkov A, Duester G. Genetic evidence that retinaldehyde dehydrogenase Raldh1 (Aldh1a1) functions downstream of alcohol dehydrogenase Adh1 in metabolism of retinol to retinoic acid. J Biol Chem. 2003 Sep 19;278(38):36085-90. […] Quantitative high-throughput screening: a titration-based approach that efficiently identifies biological activities in large chemical libraries. […]
Buffer: 100 mM Hepes pH 7.5, 0.01% Tween 20. […] The plates were immediately transferred to and read twice on ViewLux High-throughput CCD imager (Perkin-Elmer) 20 minutes apart using 360 nm excitation and 450 nm emission fluorescence protocol. The fluorescence intensity difference between the second and the first time points was used to compute reaction progress.
(In general: Counterscreens check selectivity or assay interference.)
Take `O=C(CN(Cc1ccccc1)C(=O)c1ccc2c(c1)OCCO2)NCc1ccc2c(c1)OCO2`: the Potency was 0.398 µM (active).

`CC1CCCN(C(=O)c2ccc3c(c2)C(=O)N(CCC2=CCCCC2)C3=O)C1` (stereo not drawn): the Potency was 1.26 µM (active). In the case of `Cc1cccc2c1N(CC(=O)OC(C)C)C(=O)C2=O`, the Potency was 0.0224 µM (active).

For the origin of these results see PubChem BioAssay AID493210 (National Center for Advancing Translational Sciences (NCATS), 2011).
